Measured values from PubChem BioAssay AID1159580 (chemical genetic matrix, 2015).
Several values for one entry are separate records, joined by “and”; a condition that tells them apart may be missing. Identical values can stand only once. Screen size: about 5,500 compounds; about 2,000 (36%) were called active. About 18% were inconclusive and are not listed. Rule as the data show it: active = normalized growth mostly below about 0.91 (no sharp cut-off); inconclusive = no clear call, values can overlap the other calls; inactive = mostly above about 0.92. The list shows a part of the results.

Test: chemical genetic growth profiling, strain panel (AID 1159580);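 also: tested at 20 µM; growth read once vehicle control cultures reached saturation at 30 °C; 1 = growth at the plate median or of vehicle wells; lower values mean less growth of the strain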
Conditions: growth OD

Measured: normalized growth

CCn1cc(C(=O)O)c(=O)c2cc(F)c(N3CCNC(C)C3)c(F)c21 (stereo not given)
inactive: S. cerevisiae deletion strains, locus YJR075W, strain HOC1, active compounds read low 0.991 and 0.993 | S. cerevisiae deletion strains, locus YKL009W, strain mrt4, active compounds read low 0.979 | S. cerevisiae deletion strains, locus YKL068W, active compounds read low 0.981 | S. cerevisiae deletion strains, locus YKL085W, strain MDH1 (second series), active compounds read low 0.985 | S. cerevisiae deletion strains, locus YKL085W, strain MDH1, active compounds read low 0.985 | S. cerevisiae deletion strains, locus YKL160W, strain elf1, active compounds read low 0.943 | S. cerevisiae deletion strains, locus YKL190W, strain CNB1, active compounds read low 0.995 | S. cerevisiae deletion strains, locus YKR001C, strain vps1, active compounds read low 0.993 | S. cerevisiae deletion strains, locus YKR026C, strain gcn3, active compounds read low 0.996 | S. cerevisiae deletion strains, locus YKR091W, strain srl3, active compounds read low 0.982 | S. cerevisiae deletion strains, locus YLL001W, strain dnm1, active compounds read low 0.985 | S. cerevisiae deletion strains, locus YLL026W, active compounds read low 0.99 | S. cerevisiae deletion strains, locus YLL041C, strain sdh2, active compounds read low 0.975 | S. cerevisiae deletion strains, locus YLR027C, strain aat2, active compounds read low 0.992 | S. cerevisiae deletion strains, locus YLR039C, strain RIC1, active compounds read low 0.973 | S. cerevisiae deletion strains, locus YLR058C, strain SHM2, active compounds read low 0.995 | S. cerevisiae deletion strains, locus YLR102C, strain apc9, active compounds read low 0.986 | S. cerevisiae deletion strains, locus YLR113W, strain HOG1, active compounds read low 1.06 | S. cerevisiae deletion strains, locus YLR221C, strain rsa3, active compounds read low 1 | S. cerevisiae deletion strains, locus YLR258W, strain gsy2, active compounds read low 0.98 | S. cerevisiae deletion strains, locus YLR262C, strain YPT6 (second series), active compounds read low 0.996 | S. cerevisiae deletion strains, locus YLR262C, strain YPT6, active compounds read low 0.979 | S. cerevisiae deletion strains, locus YLR268W, strain sec22, active compounds read low 0.988 | S. cerevisiae deletion strains, locus YLR320W, strain mms22, active compounds read low 0.961 | S. cerevisiae deletion strains, locus YLR330W, strain CHS5, active compounds read low 0.982 | S. cerevisiae deletion strains, locus YLR342W, strain FKS1 (second series), active compounds read low 0.951 | S. cerevisiae deletion strains, locus YLR342W, strain FKS1, active compounds read low 0.957 | S. cerevisiae deletion strains, locus YLR357W, strain rsc2, active compounds read low 0.919 | S. cerevisiae deletion strains, locus YLR370C, strain arc18, active compounds read low 0.965 | S. cerevisiae deletion strains, locus YLR371W, strain rom2, active compounds read low 0.992 | S. cerevisiae deletion strains, locus YLR384C, strain iki3, active compounds read low 0.964 | S. cerevisiae deletion strains, locus YLR418C, strain cdc73, active compounds read low 0.892 | S. cerevisiae deletion strains, locus YML016C, strain PPZ1, active compounds read low 0.991 | S. cerevisiae deletion strains, locus YML032C, strain rad52, active compounds read low 0.994 | S. cerevisiae deletion strains, locus YML120C, strain ndi1, active compounds read low 0.993 | S. cerevisiae deletion strains, locus YML124C, strain tub3, active compounds read low 0.996 | S. cerevisiae deletion strains, locus YMR058W, strain fet3, active compounds read low 0.994 | S. cerevisiae deletion strains, locus YMR078C, strain ctf18, active compounds read low 0.982 | S. cerevisiae deletion strains, locus YMR125W, strain sto1, active compounds read low 0.961 | S. cerevisiae deletion strains, locus YMR129W, active compounds read low 0.971 | S. cerevisiae deletion strains, locus YMR205C, strain PFK2, active compounds read low 0.985 | S. cerevisiae deletion strains, locus YMR223W, strain ubp8, active compounds read low 0.976 | S. cerevisiae deletion strains, locus YMR231W, strain pep5, active compounds read low 0.984 | S. cerevisiae deletion strains, locus YMR263W, strain SAP30, active compounds read low 1 | S. cerevisiae deletion strains, locus YMR307W, strain GAS1, active compounds read low 1.01 | S. cerevisiae deletion strains, locus YNL067W, strain RPL9B, active compounds read low 1.03 | S. cerevisiae deletion strains, locus YNL071W, strain lat1, active compounds read low 0.977 | S. cerevisiae deletion strains, locus YNL128W, strain TEP1, active compounds read low 0.964 | S. cerevisiae deletion strains, locus YNL153C, strain GIM3, active compounds read low 1.06 | S. cerevisiae deletion strains, locus YNL175C, strain NOP13, active compounds read low 0.998 | S. cerevisiae deletion strains, locus YNL183C, strain NPR1, active compounds read low 0.962 | S. cerevisiae deletion strains, locus YNL197C, strain WHI3, active compounds read low 1 | S. cerevisiae deletion strains, locus YNL209W, strain ssb2, active compounds read low 0.965 | S. cerevisiae deletion strains, locus YNL224C, strain SQS1, active compounds read low 0.994 | S. cerevisiae deletion strains, locus YNL233W, strain BNI4, active compounds read low 1.03 | S. cerevisiae deletion strains, locus YNL248C, strain rpa49, active compounds read low 0.926 | S. cerevisiae deletion strains, locus YNL250W, strain rad50, active compounds read low 0.943 | S. cerevisiae deletion strains, locus YNL271C, strain bni1, active compounds read low 0.992 | S. cerevisiae deletion strains, locus YNL298W, strain CLA4, active compounds read low 0.988 | S. cerevisiae deletion strains, locus YNL307C, strain MCK1, active compounds read low 0.984 | S. cerevisiae deletion strains, locus YNL322C, strain KRE1 (second series), active compounds read low 0.964 | S. cerevisiae deletion strains, locus YNL322C, strain KRE1, active compounds read low 1.02 | S. cerevisiae deletion strains, locus YNR049C, strain mso1, active compounds read low 0.975 | S. cerevisiae deletion strains, locus YNR052C, strain pop2, active compounds read low 0.989 | S. cerevisiae deletion strains, locus YOL006C, strain TOP1, active compounds read low 1.08 | S. cerevisiae deletion strains, locus YOL012C, strain htz1 1.44 | S. cerevisiae deletion strains, locus YOL147C, strain pex11, active compounds read low 0.985 | S. cerevisiae deletion strains, locus YOR001W, strain rrp6, active compounds read low 1 | S. cerevisiae deletion strains, locus YOR061W, strain CKA2, active compounds read low 0.993 | S. cerevisiae deletion strains, locus YOR069W, strain VPS5, active compounds read low 0.988 | S. cerevisiae deletion strains, locus YOR070C, strain gyp1, active compounds read low 0.985 | S. cerevisiae deletion strains, locus YOR080W, strain dia2, active compounds read low 0.972 | S. cerevisiae deletion strains, locus YOR083W, strain WHI5 (second series), active compounds read low 0.992 | S. cerevisiae deletion strains, locus YOR083W, strain WHI5, active compounds read low 0.897 | S. cerevisiae deletion strains, locus YOR106W, strain vam3, active compounds read low 0.931 | S. cerevisiae deletion strains, locus YOR136W, strain idh2, active compounds read low 0.998 | S. cerevisiae deletion strains, locus YOR144C, strain elg1, active compounds read low 0.992 | S. cerevisiae deletion strains, locus YOR184W, strain ser1, active compounds read low 0.988 | S. cerevisiae deletion strains, locus YOR231W, strain MKK1, active compounds read low 1.04 | S. cerevisiae deletion strains, locus YOR265W, strain rbl2, active compounds read low 0.972 | S. cerevisiae deletion strains, locus YOR270C, strain vph1, active compounds read low 0.982 | S. cerevisiae deletion strains, locus YOR290C, strain snf2, active compounds read low 0.968 | S. cerevisiae deletion strains, locus YOR316C, strain cot1, active compounds read low 1 | S. cerevisiae deletion strains, locus YPL051W, strain arl3, active compounds read low 0.971 | S. cerevisiae deletion strains, locus YPL055C, strain LGE1, active compounds read low 0.985 | S. cerevisiae deletion strains, locus YPL078C, strain atp4, active compounds read low 0.957 | S. cerevisiae deletion strains, locus YPL106C, strain sse1, active compounds read low 0.939 | S. cerevisiae deletion strains, locus YPL240C, strain hsp82, active compounds read low 0.983 | S. cerevisiae deletion strains, locus YPL256C, strain CLN2, active compounds read low 1.04 | S. cerevisiae deletion strains, locus YPR119W, strain clb2, active compounds read low 0.993 | S. cerevisiae deletion strains, locus YPR141C, strain kar3, active compounds read low 0.985 | S. cerevisiae deletion strains, locus YPR163C, strain tif3, active compounds read low 0.986 | S. cerevisiae deletion strains, locus YPR167C, strain met16, active compounds read low 0.999 | S. cerevisiae deletion strains, strain wtn01, active compounds read low 0.998 | S. cerevisiae strains, strain wild type, active compounds read low 0.997
